# Reference: PubChem BioAssay AID1159580 (chemical genetic matrix, 2015)
# Hit rate of the full screen: of about 5,500 compounds, about 2,000 (36%) were called active. Another 18% or so got no clear call; they are omitted. The list shows a part of the results. Values without a mark were called inactive. No stated cut-off is given here; in the data, active means normalized growth mostly below about 0.91 (no sharp cut-off); inconclusive means no clear call, values can overlap the other calls; inactive means mostly above about 0.92.
# Experiment: chemical genetic growth profiling, strain panel (AID 1159580);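 further: tested at 20 µM; growth read once vehicle control cultures reached saturation at 30 °C; 1 = growth at the plate median or of vehicle wells; lower values mean less growth of the strain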
# Conditions: S. cerevisiae deletion strains, growth OD
structure (smiles),measurement,setting,value
CCOC(=O)C1=C(N)Oc2ccc(Br)cc2C1C(C#N)C(=O)OCC (stereo not drawn),normalized growth,"locus YAL013W, strain DEP1, hits give low values",0.934
same,normalized growth,"locus YBR229C, strain ROT2, hits give low values",0.938
same,normalized growth,"locus YCL061C, strain MRC1, hits give low values",0.916
same,normalized growth,"locus YDL101C, strain DUN1, hits give low values",0.884 (active)
same,normalized growth,"locus YDR150W, strain NUM1, hits give low values",0.957
same,normalized growth,"locus YEL061C, strain CIN8, hits give low values",0.648 (active)
same,normalized growth,"locus YGR078C, strain PAC10, hits give low values",0.938
same,normalized growth,"locus YGR229C, strain SMI1, hits give low values",0.963
same,normalized growth,"locus YHR030C, strain SLT2, hits give low values",0.293 (active)
same,normalized growth,"locus YHR087W, strain rtc3, hits give low values",0.979
same,normalized growth,"locus YJL187C, strain SWE1, hits give low values",0.959
same,normalized growth,"locus YJR043C, strain POL32, hits give low values",0.983
same,normalized growth,"locus YJR075W, strain HOC1, hits give low values",0.88 (active)
same,normalized growth,"locus YLR039C, strain RIC1, hits give low values",0.386 (active)
same,normalized growth,"locus YLR058C, strain SHM2 (second series), hits give low values",0.986
same,normalized growth,"locus YLR085C, strain ARP6, hits give low values",0.379 (active)
same,normalized growth,"locus YLR262C, strain YPT6, hits give low values",0.46 (active)
same,normalized growth,"locus YML094W, strain GIM5, hits give low values",0.669 (active)
same,normalized growth,"locus YMR219W, strain ESC1, hits give low values",0.979
same,normalized growth,"locus YMR263W, strain SAP30, hits give low values",0.964
same,normalized growth,"locus YMR307W, strain GAS1, hits give low values",0.667 (active)
same,normalized growth,"locus YNL153C, strain GIM3, hits give low values",0.982
same,normalized growth,"locus YNL298W, strain CLA4 (second series), hits give low values",0.61 (active)
same,normalized growth,"locus YNL322C, strain KRE1, hits give low values",0.992
same,normalized growth,"locus YNR030W, strain Alg12, hits give low values",0.528 (active)
same,normalized growth,"locus YPL055C, strain LGE1, hits give low values",0.98
same,normalized growth,"locus YPL241C, strain CIN2, hits give low values",0.472 (active)
same,normalized growth,"locus YPR135W, strain CTF4, hits give low values",0.424 (active)
